Laboratory results published in PubChem BioAssay (NCATS).
Records with an inconclusive call do not appear. Active and inactive are the calls of the source. Calls come from the whole dose curve; as a rule, active = well fitted curve in the direction sought with a large enough effect; inconclusive = small, poorly fitted or top-dose-only effect, or another doubt; inactive = no such curve, though single readings can be large; an effect the other way counts as inactive or inconclusive.

Legend:
[1] = Cellular Toxicity (caspase-3) HepG2 (AID 654);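 note: cells exposed to compound for 16 hours before reading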
Summary of the method: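 Cells plated 5 hr at 37 °C, compound added, incubated 16 hr at 37 °C. Caspase-Glo 3/7 reagent followed, 20 min at room temperature, then luminescence read. Activation scored as signal increase; AC50 from Hill fit.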

[2] = Cellular Toxicity (caspase-3) Jurkat (AID 655);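 note: cells exposed to compound for 16 h at 37 °C before reading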
Summary of the method: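 Jurkat cells (5000/well) in complete medium were treated with compounds for 16 hr at 37 °C, then Caspase-Glo 3/7 luminescence was read after 20 min at room temperature. Data normalized to DMSO (basal) and 100 uM tamoxifen (100%); AC50 from Hill fit.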

[3] = Cellular Toxicity (caspase-3) HUV-EC-C (AID 656)
Summary of the method: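 HUV-EC-C endothelial cells, 1000/well, were pre-incubated 5 hr at 37°C, then exposed to compounds for 16 hr at 37°C. Caspase-Glo 3/7 luminescence was read after 20 min at room temperature. AC50 came from Hill fits, normalized to DMSO and 100 uM tamoxifen.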

[4] = Cellular Toxicity (caspase-3) SHSY5Y (AID 657)
Summary of the method: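 SH-SY5Y human neuroblastoma cells (1500/well) were treated with compounds for 16 h at 37 °C, then Caspase-Glo 3/7 luminescence was read after 1 h at room temperature. Data normalized to DMSO and 10 uM staurosporine; AC50 from Hill fits.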

[5] = Cellular Toxicity (caspase-3) BJ (AID 658)
Summary of the method: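 Readout: Caspase-Glo 3/7 luminescence increase in BJ cells after 16 hr treatment at 37 °C. Staurosporine and tamoxifen served as positive controls; AC50 values came from Hill modelling of data normalized to DMSO and 10 uM staurosporine.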

[6] = Cellular Toxicity (caspase-3) MRC-5 (AID 659)
Summary of the method: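 Concentration-dependent caspase 3/7 activation is measured in human normal lung fibroblasts (MRC-5) following 16-hour treatment. AC50 values come from standard Hill-equation modeling of luminescence normalized to DMSO and 10 uM staurosporine.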

[7] = Cellular Toxicity (caspase-3) Mesangial (AID 660);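 note: combined caspase 3 and 7 activity read by Caspase-Glo luminescence; cells exposed to compound for 16 h before the caspase read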
Summary of the method: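 Mesangial cells, 1000/well, 5 h settle at 37 °C; compound 16 h, 37 °C; Caspase-Glo 3/7 reagent 20 min RT; luminescence. Norm.: DMSO = 0%, tamoxifen 100 uM = 100%. AC50, Hill fit.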

[8] = Cellular Toxicity (caspase-3) SK-N-SH (AID 661)
Summary of the method: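 Human neuroblastoma SK-N-SH, 1500 cells/well, 5 hr pre-incubation, then compound 16 hr, 37 °C. Caspase-Glo 3/7 reagent, 1 hr RT, luminescence. Norm. to DMSO/10 uM staurosporine; Hill-fit AC50.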

[9] = Cellular Toxicity (caspase-3) H-4-II-E (AID 663);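 note: cells exposed to compound for 16 hr before readout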
Summary of the method: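 Apoptosis induction is scored as increased luminescence from caspase 3/7 substrate cleavage in rat hepatoma H-4-II-E cells exposed to compound for 16 hr. Activity is scaled between DMSO and 100 uM tamoxifen.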

[10] = Cellular Toxicity (caspase-3) Hek293 (AID 664);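 note: cells exposed to compound for 16 h at 37 °C before readout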
Summary of the method: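 Cells plated, 5 hr at 37 °C; compounds added; 16 hr at 37 °C; Caspase-Glo 3/7 reagent, 20 min RT; luminescence read. Activation expressed relative to DMSO and 100 uM tamoxifen, AC50 by Hill model.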

Measured: outcome

C[C@@H]1C[C@H]2[C@@H]3CCC4=CC(=O)C=C[C@]4(C)[C@@]3(F)[C@@H](O)C[C@]2(C)[C@@]1(O)C(=O)CO
inactive: all assays above
